From PubChem BioAssay (EPA / NIEHS)
Results filed as inconclusive are left out. Activity calls are given as the source filed them. The calls were made as follows: active = hit-call score of the fitted dose curve at least 0.9, where 1 is the maximum; inconclusive = response in the unintended direction; inactive = score below 0.9.

assay: Tanguay_ZF_120hpf_OTIC_legacy: (Legacy) Oregon State University Tanguay Lab 120 Hour Post-fertilization zebrafish Assay for Otic Vesicle Malformation (AID 2283639)
Procedure: Tanguay_ZF_120hpf_legacy is a whole embryo, multiplexed endpoint assay using zebrafish larvae exposed for 120 hours post fertilization on a 96-well plate.Tanguay_ZF_120hpf_OTIC_legacy is one of one assay component(s) measured or calculated from the Tanguay_ZF_120hpf_legacy assay. It is designed to make measurements of zebrafish development as detected with brightfield microscopy of developing zebrafish embryos.Data from the assay component Tanguay_ZF_120hpf_OTIC_legacy was analyzed into 1 assay endpoints. This assay endpoint, Tanguay_ZF_120hpf_OTIC_legacy, was analyzed in the positive analysis fitting direction relative to DMSO as the negative control and baseline of activity. Using a type of morphology reporter, gain-of-signal activity can be used to understand changes in developmentals as they relate to the whole embryo. To generalize the intended target to other relatable targets, this assay endpoint is annotated to the zebrafish development intended target family, where the subfamily is otic vesicle morphogenesis.
Zebrafish husbandry: Tropical 5D wild-type adult zebrafish were housed in at an approximate density of 1000 per 100 gallon tank at the Sinnhuber Aquatic Research Laboratory, Oregon State University, Corvallis, OR. Each tank was kept at standard laboratory conditions of 28C on a 14-h light/10-h dark photoperiod in fish water consisting of reverse osmosis water supplemented with a commercially available salt (Instant Ocean). Spawning funnels were placed into the tanks the night prior, and embryos were collected and staged. […] Ten microliters of each row of dilution plate 2 was added to 2 exposure plates. The final DMSO concentration used was 0.64% (vol/vol). Thirty-two embryos were also exposed to 5uM trimethyltin chloride (positive control). Plates were sealed to prevent evaporation and foil covered to reduce light exposure and kept in a 28C incubator. Embryos were statically exposed until 120 hpf. At 24 hpf, embryos were assessed for photomotor response using a custom photomotor response analysis tool (PRAT) and for developmental toxicity endpoints (MO24: mortality at 24 hpf, DP: developmental progression, SM: spontaneous movement, and NC: notochord distortion). At 120 hpf, locomotor activity was measured using Viewpoint Zebralab and assessed for 18 endpoints. Zebrafish acquisition and analysis program (ZAAP), a custom program designed to inventory, acquire, and manage zebrafish data, was used to collect developmental endpoints as either present or absent (i.e., binary responses were recorded). If mortality occurred for an embryo (at either 24 or 120 hpf), the non-mortality endpoints were not measured.

Compound | outcome | AC50
CC[C@@H]1C[C@H](N(Cc2cc(C(F)(F)F)cc(C(F)(F)F)c2)C(C)=O)c2cc(C(F)(F)F)ccc2N1C(=O)OC(C)C | inactive | –
O=C1CCC(C2CCCCC2)CC1 | inactive | –
CCCCCCCCOc1ccc(C(=O)c2ccccc2)c(O)c1 | inactive | –
O=c1[nH]sc2ccccc12 | inactive | –
NC(=O)c1nc(-c2cccc(-c3cc(F)ccc3OCC(F)(F)C(F)(F)F)c2)n[nH]1 | – | 27.8 µM (active)
Clc1cc(Cl)c2c(c1)N=C1CCCCCN1C2 | inactive | –
Clc1ccccc1C(c1ccccc1)(c1ccccc1)n1ccnc1 | inactive | –
Cc1cc2c(cc1C(F)(F)F)N(C(=O)Nc1ccc(Oc3cccnc3C)nc1)CC2 | inactive | –
CCCCCCCC[Si](OCC)(OCC)OCC | inactive | –
C[C@]12CC[C@@H]3c4ccc(O)cc4CC[C@H]3[C@@H]1CCC2=O | inactive | –
O=c1ccc2ccccc2o1 | inactive | –
O=C(Nc1ccc(Cl)cc1)Nc1ccc(Cl)c(Cl)c1 | inactive | –
CC(C)(C)c1cc(/C=C2\SC(N)=NC2=O)cc(C(C)(C)C)c1O | inactive | –
CCCCCCCCCCCO | inactive | –
O=C=NCCCCCCN=C=O | inactive | –
Cc1cccc2ccccc12 | inactive | –
O=c1c(-c2ccc(O)cc2)coc2cc(O)cc(O)c12 | inactive | –
CN(C[C@@H](CC[N+]12CCC(C3CCCCC3)(CC1)CC2)c1ccc(Cl)c(Cl)c1)C(=O)c1cc(C(F)(F)F)cc(C(F)(F)F)c1 | inactive | –
CC1=CC(=O)/C(=C(/C)O)C(=O)O1 | inactive | –
CCN(CC)C(=O)c1cc(S(=O)(=O)Cc2ccccc2)c(N2CCC(c3ccccc3)CC2)cc1N(CC)CCN(C)C | inactive | –

Compound | outcome | AC50
CCCCOC(=O)c1ccc(O)cc1 | – | 46.5 µM (active)
Oc1ccc2ccccc2c1 | – | 47.3 µM (active)
CC1(C)NC(=O)N(c2ccc([N+](=O)[O-])c(C(F)(F)F)c2)C1=O | inactive | –
NCc1cccc(C2CCN(C(=O)c3ccc(C#Cc4ccccc4F)o3)CC2)c1 | inactive | –
CCN(Cc1cccnc1)C(=O)c1cccc(Cl)c1[C@]1(C)C(=O)N(Cc2ccc(OC)cc2OC)c2ccc(Cl)cc21 | inactive | –
CN(C)C(=O)C1(N2CCCCC2)CCN(CC[C@@]2(c3ccc(Cl)c(Cl)c3)CN(C(=O)c3ccccc3)CCO2)CC1 | inactive | –
CC(C)(C)c1csc(-c2cc3cc(OCc4ccccc4CC(=O)O)ccc3o2)n1 | inactive | –
Cc1c2ccccc2c(C)c2c1ccc1ccccc12 | inactive | –
O=C(O)c1ccccc1C(=O)OCc1ccccc1 | inactive | –
CCCCCCCCCCCC[N+](C)(C)C | inactive | –
CC(O)CC(C)(C)O (stereo not given) | inactive | –
COCC(C)OCC(C)OCC(C)O (stereo not given) | inactive | –
CCCCCCCCCCCCO | inactive | –
CCCCCCCCOC(=O)c1cc(O)c(O)c(O)c1 | inactive | –
OC12N=C(c3ccccc3)SC1Cc1cc(Cl)ccc12 (stereo not given) | inactive | –
c1ccc2ccccc2c1 | inactive | –
O=C1c2ccccc2C(=O)N1CCc1noc(-c2ccc(CN3CCCCCC3)s2)n1 | inactive | –
Oc1ccccc1 | inactive | –
Cc1cn([C@H]2C[C@H](N=[N+]=[N-])[C@@H](CO)O2)c(=O)[nH]c1=O | inactive | –
CCCCCc1ccc(N)cc1 | inactive | –
